The source of these data is PubChem BioAssay (NCI).

Compounds without any hit were thinned out: in the full panel of roughly 83,000, 20% have a hit.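 Testing used 96-well plates and a 48-hour single-concentration exposure. Example: -40 means 40% of the starting cells died.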 Calls of active or inactive are those of the source.

This test has as its system SW-620 colon. In words: NCI-60 one-dose screen, 48 h (100 = growth as untreated, 0 = no growth, -100 = all killed). The note with it: 10 µM unless noted. How it is done: Growth inhibition of the SW-620 human tumor cell line is measured as a screen for anti-cancer activity. Cells are grown in 96 well plates and exposed to the test compound for 48 hours. Compounds are tested at a single concentration, which is 10^-5 M for most compounds. The reported endpoint is percent growth (GI% or GIPRCNT), where numbers from 0 - 100% represent growth inhibition, and numbers from -100% - 0 represent cell death. For example, a value of 40 represents 60% growth inhibition. A value of 0 means no net growth occurred over the course of the experiment. A value of -40 indicates 40% of cells at the beginning of the experiment died by the end of the experiment. A value of -100 means all cells are dead at the end of the experiment.
NCI-60 Human Tumor Cell Lines Screen was performed using the standard one-dose NCI protocol, which is described in more detail at https://dtp.cancer.gov/discovery_development/nci-60/default.htm.
Compounds with GIPRCNT values below 10 were considered active. Activity score was based on GIPRCNT using the following formula: […]
Score is 0 for GIPRCNT values of 100 or above, 50 for GIPRCNT values of 0, and 100 for GIPRCNT values of -100.
As to `CC(C)(C)Nc1nc2c(OCCc3ccccc3)cccn2c1-c1cccc(F)c1`, the growth is 9.7% (active).
With `O=C(CSc1nnc(-c2ccc3nc(-c4ccc(Cl)cc4)[nH]c3c2)o1)Nc1ccc(C(=O)/C=C/c2ccc(Cl)cc2)cc1` the figure was 103% (inactive); with `CN(C)CCCOc1c2ccc(Cl)cc2nc2c1oc1ccccc12`, 9.59% (active).
With `N#Cc1nc(-c2ccccc2)oc1S(N)(=O)=O`, the growth was 21.1% (inactive).
With `Cc1sc2c(c1C)c(=O)nc1c(-c3nc(-c4ccc(F)cc4)no3)n[nH]n12` the figure was 111% (inactive); with `O=C1NC(=C(Cl)Cl)/C(=N/S(=O)(=O)N2CCCCC2CC2(C(F)(F)F)N=N2)N1` (stereo not given), -82.2% (active).
Then `C=CCn1c(SCC(=O)c2ccc(Br)cc2)nnc1-c1c[nH]c2ccccc12`, with 110% (inactive).
Then `O=C1[C@H]2Cc3c([nH]c4ccccc34)[C@@H](c3ccc(Br)cc3)N2C(=O)CN1C1CCN(Cc2ccccc2)CC1`, with 33.5% (inactive).
As to `CCCC(=O)NC(c1ccc(N(CC)CC)cc1)c1cc(C)c2cccnc2c1O` (stereo not given), the growth was 31.4% (inactive).
In the case of `C[C@@H](Nc1c(C#N)cnc2ccc(-c3cnc(N)nc3)cc12)c1ccccc1`, the growth is 14.9% (inactive).
Then `COc1cccc(-c2nn(-c3ccccc3)cc2-c2ccnc(N3CCN(C(=O)c4ccccc4)CC3)c2)c1`, with 72.1% (inactive); and `C#C[C@]1(O)CC[C@H]2[C@@H]3CC=C4c5sc(Nc6ccc(Cl)cn6)nc5CC[C@]4(C)[C@H]3CC[C@@]21C`, with 29.5% (inactive); and `O=C(NNc1nc2cc(F)ccc2n2c(CN3CC4(COC4)C3)ccc12)c1cnccn1`, with 27.1% (inactive).
Turning to `OC1CCN(CCCOc2c3ccc(Cl)cc3nc3c2oc2ccc(Cl)cc23)CC1`, the growth is -82.6% (active).
With `COc1ccc(-n2c(SCC(=O)Nc3ccc(-c4nc5ccccc5[nH]4)cc3)nc3ccccc3c2=O)cc1` the figure was 8.47% (active); with `CNC(=O)c1cc(-c2ccc(NC(=O)Nc3ccc(N4CCOCC4)c(C(F)(F)F)c3)cc2)nc2cccnc12`, 72.3% (inactive); with `Nc1nc(N)c2c(n1)NC(c1ccc(F)cc1)CC(c1ccc(Nc3nc(NCCO)nc(Nc4ccc(Cl)cc4)n3)cc1)=N2` (stereo not given), -52.8% (active).
With `COc1cc(/C=C/C(=O)c2ccccc2)ccc1Oc1nc(NCCO)nc(N2CCOCC2)n1` the figure was 60.9% (inactive); with `Cc1cccc2sc(/N=C(\N)C(Br)Br)nc12`, -40.2% (active); with `COc1ccc(-c2csc(N/N=C/c3c(-c4ccc(S(C)(=O)=O)cc4)nc4ccccn34)n2)cc1`, 107% (inactive).
In the case of `COc1ccc(-c2nc3ccc(-c4nnc(SCC(=O)Nc5ccc(C(=O)/C=C/c6ccc(Cl)cc6)cc5)o4)cc3[nH]2)cc1OC`, the growth was 105% (inactive).
With `N#Cc1nc(-c2ccccc2)oc1N1CC[C@@H](CO)C1` the figure was 99% (inactive).
Then `COc1cc(/C=C/C(=O)c2ccc(F)cc2)ccc1Oc1nc(NCCO)nc(N2CCOCC2)n1`, with 0.783% (active).
Then `COc1cc(-c2nc3ccc(-c4nnc(SCC(=O)Nc5ccc(C(C)=O)cc5)o4)cc3[nH]2)cc(OC)c1OC`, with 101% (inactive).
As for `CN1C(=O)N(c2ccccc2)C2N=C(N/N=C/c3ccccc3)SC21` (stereo not given), the growth was 15.2% (inactive).
With `Nc1c(C(=O)Nc2ccc(C(F)(F)F)cc2)sc2nc(-c3cnccn3)cc(-c3cccs3)c12` the figure was 103% (inactive); with `COC(=O)C(C)NS(=O)(=O)/N=C1\NC(=O)NC1=C(Cl)Cl` (stereo not given), 124% (inactive); with `Cc1cccc(/C=C/c2nn3c(-c4ccco4)nnc3s2)c1`, 101% (inactive).
With `Cc1c(Nc2nnc(SCC(=O)Nc3sc4c(c3C#N)CCCC4)s2)c(=O)n(-c2ccccc2)n1C` the figure was 103% (inactive).
In the case of `COc1ccc(/C=C2\SC(=Nc3cc(C)on3)NC2=O)cc1`, the growth was 99% (inactive).
As to `OC1CCN(CCCOc2c3ccccc3nc3c2oc2ccccc23)CC1`, the growth was 1.37% (active).
With `N#Cc1ccc(C(=O)CSc2nc(Nc3ccc(S(N)(=O)=O)cc3)c3ccccc3n2)cc1` the figure was 103% (inactive).
Then `Fc1ccc(-c2cc3nc(C(Cl)Cl)nc(-c4ccccc4)n3n2)cc1`, with -50.2% (active); and `CCN1C(=S)N(c2ccccc2)C2NC(=O)N(/N=C/C=C/c3ccccc3OC)C21` (stereo not given), with 90.4% (inactive).
Then `O=C(CCN1C(=O)/C(=C/c2ccccc2F)SC1=S)N1CCOCC1`, with 58.8% (inactive); and `O=C1C2=C(C(=O)c3c(O)cccc31)C(c1ccco1)c1sc(=O)[nH]c1S2` (stereo not given), with 13% (inactive).
For the compound `N[C@@H](Cc1cn(-c2c3ccccc3nc3ccccc23)nn1)C(=O)O`, the growth is 105% (inactive).
With `Cn1ccnc1C(=O)/C=C/c1ccc(NC(=O)Nc2ccccc2)cc1` the figure was 2.15% (active); with `COc1ccccc1/C=C/C=N/NC1=NC2C(S1)N(C)C(=O)N2C` (stereo not given), 20.9% (inactive).
As to `COc1ccccc1C(=O)CSc1nc(Nc2ccc(S(N)(=O)=O)cc2)c2ccccc2n1`, the growth is 98.1% (inactive).
